Source: PubChem BioAssay (NCATS)
Results filed as inconclusive are left out. Where a call stands in place of a potency, no number is given. The source made the active and inactive calls. Calls follow the shape of the dose curve; as a rule, active = well fitted cell-killing curve with a large enough effect; inconclusive = small, poorly fitted or top-dose-only effect; inactive = flat fitted curve, though single readings scatter.

Experiment: Cell Viability - LYMP2-014 (AID 983);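 also: cells exposed to compound for 24 h at 37 °C; nearly all actives have a fitted effect of over 50% in size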
Conditions: LYMP2-014 lymphoblastoid cells, viability qHTS; series mostly up to 92.2 µM
Description: NIH Chemical Genomics Center [NCGC]
NIH Molecular Libraries Screening Centers Network [MLSCN]
National Institutes of Environmental Health Sciences [NIEHS]
National Toxicology Program [NTP]
We have developed a 1536-well cell-based assay for quantitative high throughput screening (qHTS) against a number of cell lines to determine in vitro cytotoxicity of small molecules. This particular assay uses a human lymphoblastoid cell line (LYMP2-014) purchased from Coriell Institute for Medical Research.
NCGC Assay Protocol Summary:
The CellTiter-Glo luminescent cell viability assay (Promega) is a homogeneous method to measure the number of viable cells in culture. The end point readout of this assay is based on quantitation of intracellular ATP, an indicator of metabolic activity, using the luciferase reaction. Luciferase catalyzes the oxidation of beetle Luciferin to oxyluciferin and light in the presence of ATP. The luminescent signal is proportional to amount of ATP present.
Using the CellTiter-Glo luminescent cell viability assay, the amount of cellular ATP was measured in the lymphoblastoid cell line with complete culture medium following compound treatment for 24 hours. The assay was performed in opaque white Kalypsys 1536-well plates. In the screen, tetraoctylammonium bromide was used as positive control. Library compounds were measured for their ability to cause acute toxicity in the cell line, as reflected by a decrease in intracellular ATP levels, in a concentration-dependent manner. […] AC50 values were determined from concentration-response data modeled with the standard Hill equation.
qHTS protocol for CellTiter Glo lymphoblastoid cellular assay
[Step] [Parameter] [Value] [Description]
1. Reagent; 5 uL; 2500 lymphoblastoid cells/well
2. Time; 5 hr; 37 C incubation
4. Controls; 23 nL; Tetraoctylammonium bromide 6.4pM to 92 uM
5. Time; 24 hr; 37 C incubation
6. Reagent; 5 uL; CellTiter Glo reagent
7. Time; 30 min; Room Temperature
8. Detection; Luminescence; Viewlux plate reader
Keywords: cell viability, cytotoxicity, lymphoblastoid cell line, luminescence, NTPHTS, NTPHTS_NCGC, NIEHS, DSSTox, MLSMR, MLSCN, NIH Roadmap, qHTS, NCGC
In the case of O=C(O)c1ccc(C(=O)O)cc1, the Potency is reported as “inactive”.
In the case of CSCCC=O, the Potency is reported as “inactive”.
With COc1cccc2sc(N)nc12 the Potency was “inactive”.
For c1ccc(Oc2ccccc2)cc1, the Potency was “inactive”.
For O=C(O)c1ccc(Cl)c(Cl)c1, the Potency was “inactive”.
In the case of O=c1[nH][nH]c(=O)c2cc([N+](=O)[O-])ccc12, the Potency is reported as “inactive”.
For O=C(O)/C=C/C(=O)O, the Potency was “inactive”.
With Cc1ccccc1C(N)=O the Potency was “inactive”.
In the case of CCCCC(CC)COC(=O)CCCCC(=O)OCC(CC)CCCC (stereo not given), the Potency is reported as “inactive”.
For Nc1nc(CC(=O)O)cs1, the Potency was “inactive”.
For CCCCOCCOCCSC#N, the Potency was “inactive”.
For Nc1nc(-c2ccccc2)cs1, the Potency was “inactive”.
In the case of O=C(Cl)c1ccccc1[N+](=O)[O-], the Potency is reported as “inactive”.
With Cc1cc([N+](=O)[O-])ccc1N the Potency was “inactive”.
With Fc1ccccc1 the Potency was “inactive”.
In the case of c1ccc(Nc2ccccc2)cc1, the Potency is reported as “inactive”.
For CSc1ccc(C=O)cc1, the Potency was “inactive”.
With O=C(O)CNC(=O)c1ccc([N+](=O)[O-])cc1 the Potency was “inactive”.
In the case of NC(=O)/N=N/C(N)=O, the Potency is reported as “inactive”.
With CC(=O)OC(C)C the Potency was “inactive”.
With CC(C)=C1CCC(C)CC1=O (stereo not given) the Potency was “inactive”.
For O=C1CCCCC1, the Potency was “inactive”.
In the case of CC/C=C1/OC(=O)c2ccccc21, the Potency is reported as “inactive”.
For CC(=O)Nc1ccc(C)cc1, the Potency was “inactive”.
In the case of CCCCC(CC)C(=O)O (stereo not given), the Potency is reported as “inactive”.
For NC(=O)c1cccc([N+](=O)[O-])c1, the Potency was “inactive”.
In the case of CCOC(=O)C(C)C(C)=O (stereo not given), the Potency is reported as “inactive”.
With Cc1ccc(N(C)C)cc1 the Potency was “inactive”.
With CCCC(Cl)CCCC(Cl)CCC(Cl)CCC(Cl)CCC(Cl)CCCC(Cl)CCC (stereo not given) the Potency was “inactive”.
For Nc1cccc(C(F)(F)F)c1, the Potency was “inactive”.
For Nc1cc(S(=O)(=O)O)ccc1O, the Potency was “inactive”.
In the case of CC(C)(C)OCC1CO1 (stereo not given), the Potency is reported as “inactive”.
In the case of NC(=O)c1ccccc1[N+](=O)[O-], the Potency is reported as “inactive”.
With CCCCC(CC)CO (stereo not given) the Potency was “inactive”.
In the case of CNC(=O)N(c1ccccc1)c1ccccc1, the Potency is reported as “inactive”.
For C=CCn1c(=O)n(CC=C)c(=O)n(CC=C)c1=O, the Potency was “inactive”.
For COc1ccc(N)c(C)c1, the Potency was “inactive”.
With CC(C)CO the Potency was “inactive”.
With CC(=O)CC(C)C the Potency was “inactive”.
For O=[N+]([O-])c1ccc(Cl)cc1Cl, the Potency was “inactive”.
